In PubChem BioAssay AID1159580 (chemical genetic matrix, 2015):
In all, about 5,500 compounds went through this assay and about 2,000 (36%) were called active. Not shown: some 18% with an inconclusive outcome. Rule as the data show it: active = normalized growth mostly below about 0.91 (no sharp cut-off); inconclusive = no clear call, values can overlap the other calls; inactive = mostly above about 0.92. The list shows a part of the results.

Test: chemical genetic growth profiling, strain panel (AID 1159580);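 also: tested at 20 µM; growth read once vehicle control cultures reached saturation at 30 °C; 1 = growth at the plate median or of vehicle wells; lower values mean less growth of the strain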
Details: growth OD

Measured: normalized growth

O=c1cccc2n1CC1CC2CN2CCCC[C@@H]12 (stereo not given in full)
inactive: S. cerevisiae deletion strains, locus YJR043C, strain POL32, active compounds read low 0.982 | S. cerevisiae deletion strains, locus YJR066W, strain TOR1, active compounds read low 0.98 | S. cerevisiae deletion strains, locus YJR075W, strain HOC1, active compounds read low 0.986 | S. cerevisiae deletion strains, locus YKL009W, strain mrt4, active compounds read low 0.977 | S. cerevisiae deletion strains, locus YKL068W, active compounds read low 0.983 | S. cerevisiae deletion strains, locus YKL085W, strain MDH1 (second series), active compounds read low 0.986 | S. cerevisiae deletion strains, locus YKL085W, strain MDH1, active compounds read low 0.986 | S. cerevisiae deletion strains, locus YKL160W, strain elf1, active compounds read low 0.996 | S. cerevisiae deletion strains, locus YKR001C, strain vps1, active compounds read low 1 | S. cerevisiae deletion strains, locus YKR026C, strain gcn3, active compounds read low 0.965 | S. cerevisiae deletion strains, locus YKR091W, strain srl3, active compounds read low 0.978 | S. cerevisiae deletion strains, locus YLL001W, strain dnm1, active compounds read low 0.987 | S. cerevisiae deletion strains, locus YLL026W, active compounds read low 0.976 | S. cerevisiae deletion strains, locus YLL041C, strain sdh2, active compounds read low 0.98 | S. cerevisiae deletion strains, locus YLR027C, strain aat2, active compounds read low 0.984 | S. cerevisiae deletion strains, locus YLR039C, strain RIC1, active compounds read low 1 | S. cerevisiae deletion strains, locus YLR058C, strain SHM2, active compounds read low 0.978 | S. cerevisiae deletion strains, locus YLR102C, strain apc9, active compounds read low 0.982 | S. cerevisiae deletion strains, locus YLR113W, strain HOG1, active compounds read low 0.985 | S. cerevisiae deletion strains, locus YLR221C, strain rsa3, active compounds read low 1 | S. cerevisiae deletion strains, locus YLR258W, strain gsy2, active compounds read low 0.978 | S. cerevisiae deletion strains, locus YLR262C, strain YPT6 (second series), active compounds read low 1.01 | S. cerevisiae deletion strains, locus YLR262C, strain YPT6, active compounds read low 0.955 | S. cerevisiae deletion strains, locus YLR268W, strain sec22, active compounds read low 1.03 | S. cerevisiae deletion strains, locus YLR320W, strain mms22, active compounds read low 0.974 | S. cerevisiae deletion strains, locus YLR330W, strain CHS5, active compounds read low 0.997 | S. cerevisiae deletion strains, locus YLR342W, strain FKS1 (second series), active compounds read low 1.01 | S. cerevisiae deletion strains, locus YLR342W, strain FKS1, active compounds read low 0.975 | S. cerevisiae deletion strains, locus YLR357W, strain rsc2, active compounds read low 0.943 | S. cerevisiae deletion strains, locus YLR370C, strain arc18, active compounds read low 0.989 | S. cerevisiae deletion strains, locus YLR371W, strain rom2, active compounds read low 0.977 | S. cerevisiae deletion strains, locus YLR384C, strain iki3, active compounds read low 0.976 | S. cerevisiae deletion strains, locus YLR418C, strain cdc73, active compounds read low 0.957 | S. cerevisiae deletion strains, locus YML016C, strain PPZ1, active compounds read low 0.991 | S. cerevisiae deletion strains, locus YML032C, strain rad52, active compounds read low 0.987 | S. cerevisiae deletion strains, locus YML120C, strain ndi1, active compounds read low 1.02 | S. cerevisiae deletion strains, locus YML124C, strain tub3, active compounds read low 0.978 | S. cerevisiae deletion strains, locus YMR058W, strain fet3, active compounds read low 0.987 | S. cerevisiae deletion strains, locus YMR078C, strain ctf18, active compounds read low 0.98 | S. cerevisiae deletion strains, locus YMR125W, strain sto1, active compounds read low 0.944 | S. cerevisiae deletion strains, locus YMR129W, active compounds read low 0.987 | S. cerevisiae deletion strains, locus YMR205C, strain PFK2, active compounds read low 0.928 | S. cerevisiae deletion strains, locus YMR223W, strain ubp8, active compounds read low 0.958 | S. cerevisiae deletion strains, locus YMR231W, strain pep5, active compounds read low 0.98 | S. cerevisiae deletion strains, locus YMR263W, strain SAP30, active compounds read low 0.981 | S. cerevisiae deletion strains, locus YMR307W, strain GAS1, active compounds read low 1.04 | S. cerevisiae deletion strains, locus YNL067W, strain RPL9B, active compounds read low 0.989 | S. cerevisiae deletion strains, locus YNL071W, strain lat1, active compounds read low 0.994 | S. cerevisiae deletion strains, locus YNL153C, strain GIM3, active compounds read low 0.993 | S. cerevisiae deletion strains, locus YNL183C, strain NPR1, active compounds read low 0.993 | S. cerevisiae deletion strains, locus YNL209W, strain ssb2, active compounds read low 0.984 | S. cerevisiae deletion strains, locus YNL233W, strain BNI4, active compounds read low 1 | S. cerevisiae deletion strains, locus YNL248C, strain rpa49, active compounds read low 1.01 | S. cerevisiae deletion strains, locus YNL250W, strain rad50, active compounds read low 0.967 | S. cerevisiae deletion strains, locus YNL271C, strain bni1, active compounds read low 0.996 | S. cerevisiae deletion strains, locus YNL298W, strain CLA4, active compounds read low 0.986 | S. cerevisiae deletion strains, locus YNL307C, strain MCK1, active compounds read low 0.981 | S. cerevisiae deletion strains, locus YNL322C, strain KRE1 (second series), active compounds read low 0.976 | S. cerevisiae deletion strains, locus YNR049C, strain mso1, active compounds read low 0.974 | S. cerevisiae deletion strains, locus YNR052C, strain pop2, active compounds read low 0.979 | S. cerevisiae deletion strains, locus YOL006C, strain TOP1, active compounds read low 1.04 | S. cerevisiae deletion strains, locus YOL012C, strain htz1 0.724 | S. cerevisiae deletion strains, locus YOL147C, strain pex11, active compounds read low 0.98 | S. cerevisiae deletion strains, locus YOR001W, strain rrp6, active compounds read low 0.993 | S. cerevisiae deletion strains, locus YOR061W, strain CKA2, active compounds read low 0.962 | S. cerevisiae deletion strains, locus YOR069W, strain VPS5, active compounds read low 0.999 | S. cerevisiae deletion strains, locus YOR070C, strain gyp1, active compounds read low 0.99 | S. cerevisiae deletion strains, locus YOR080W, strain dia2, active compounds read low 0.971 | S. cerevisiae deletion strains, locus YOR083W, strain WHI5, active compounds read low 1.02 | S. cerevisiae deletion strains, locus YOR106W, strain vam3, active compounds read low 0.985 | S. cerevisiae deletion strains, locus YOR136W, strain idh2, active compounds read low 0.973 | S. cerevisiae deletion strains, locus YOR144C, strain elg1, active compounds read low 0.976 | S. cerevisiae deletion strains, locus YOR184W, strain ser1, active compounds read low 0.973 | S. cerevisiae deletion strains, locus YOR231W, strain MKK1, active compounds read low 1.03 | S. cerevisiae deletion strains, locus YOR265W, strain rbl2, active compounds read low 0.968 | S. cerevisiae deletion strains, locus YOR270C, strain vph1, active compounds read low 0.987 | S. cerevisiae deletion strains, locus YOR290C, strain snf2, active compounds read low 0.951 | S. cerevisiae deletion strains, locus YOR316C, strain cot1, active compounds read low 0.976 | S. cerevisiae deletion strains, locus YPL051W, strain arl3, active compounds read low 1 | S. cerevisiae deletion strains, locus YPL078C, strain atp4, active compounds read low 0.999 | S. cerevisiae deletion strains, locus YPL106C, strain sse1, active compounds read low 0.927 | S. cerevisiae deletion strains, locus YPL240C, strain hsp82, active compounds read low 0.994 | S. cerevisiae deletion strains, locus YPL241C, strain CIN2, active compounds read low 0.994 | S. cerevisiae deletion strains, locus YPL256C, strain CLN2, active compounds read low 1.01 | S. cerevisiae deletion strains, locus YPR119W, strain clb2, active compounds read low 0.976 | S. cerevisiae deletion strains, locus YPR141C, strain kar3, active compounds read low 0.97 | S. cerevisiae deletion strains, locus YPR163C, strain tif3, active compounds read low 0.973 | S. cerevisiae deletion strains, locus YPR167C, strain met16, active compounds read low 0.973 | S. cerevisiae deletion strains, strain wtn01, active compounds read low 1.04 | S. cerevisiae strains, strain wild type, active compounds read low 1
